Screening results: PubChem BioAssay, several laboratories
An excerpt weighted towards active compounds, which were near 3.6% of everything screened.
A3A deaminase: APOBEC3A ssDNA deaminase inhibitors, primary screen, selectivity assay for APOBEC3G inhibitor project, biochemical, FAM/TAMRA oligo cleavage fluorescence | actives 0.41% (n = 330,000) | DNA dC->dU-editing enzyme APOBEC-3A (Homo sapiens), P31941 | recombinant A3A, FAM/TAMRA ssDNA deamination fluorescence | AID 493011, 2011 | inhibition, % at 20 µM;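 active means at least 40% inhibition at 20 µM here, with at most 30% in a related deaminase screen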;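 further: plate controls were A3A with DMSO for no effect and wells lacking A3A enzyme for full effect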
APOBEC3G inh: APOBEC3G DNA deaminase inhibitors, primary screen, biochemical, fluorescence, single-stranded DNA substrate, uHTS; DNA dC->dU-editing enzyme APOBEC-3G (Homo sapiens), Q9HC16; recombinant A3G, ssDNA deamination FAM/TAMRA fluorescence; inhibition, % at 20 µM; actives 0.28% (n = 330,000); AID 493012, 2011;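 active means inhibition of at least 40% at 20 µM, with no more than 30% in the related APOBEC3A deaminase screen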;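 further: plate controls were DMSO wells with A3G for no effect and wells lacking A3G enzyme for full effect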
Target sequence (Q9HC16 whole entry, looked up): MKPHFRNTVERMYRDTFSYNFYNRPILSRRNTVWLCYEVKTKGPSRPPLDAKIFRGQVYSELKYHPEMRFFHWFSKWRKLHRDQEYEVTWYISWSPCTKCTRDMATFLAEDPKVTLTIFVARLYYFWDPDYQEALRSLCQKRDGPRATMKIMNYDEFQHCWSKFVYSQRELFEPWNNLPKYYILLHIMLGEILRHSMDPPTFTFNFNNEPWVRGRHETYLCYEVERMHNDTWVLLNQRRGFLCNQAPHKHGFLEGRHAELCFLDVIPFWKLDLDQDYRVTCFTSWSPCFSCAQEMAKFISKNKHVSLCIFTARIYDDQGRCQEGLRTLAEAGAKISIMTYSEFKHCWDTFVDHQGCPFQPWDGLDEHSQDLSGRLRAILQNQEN
PHOSPHO1 inh: PubChem AID 1565 | recombinant PHOSPHO1, absorbance phosphatase assay | inhibition, % at 13.3 µM | actives 1.1% (n = 290,000); in the data active means inhibition above about 60%
Target sequence (Q8TCT1 whole entry, looked up): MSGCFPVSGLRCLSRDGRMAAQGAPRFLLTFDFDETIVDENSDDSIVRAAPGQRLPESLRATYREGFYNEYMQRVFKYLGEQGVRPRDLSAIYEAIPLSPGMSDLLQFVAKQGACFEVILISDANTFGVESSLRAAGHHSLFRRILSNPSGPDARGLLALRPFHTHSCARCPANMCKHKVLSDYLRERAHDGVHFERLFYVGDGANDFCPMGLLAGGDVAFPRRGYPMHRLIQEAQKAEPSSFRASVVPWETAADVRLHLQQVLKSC
Wnt bcat act: Wnt/beta-catenin pathway activators, primary screen, cell-based, plate reader, single point. Wnt/beta-catenin reporter cell assay, activator. activation, % at 9.35 µM. actives 1.2% (n = 300,000). AID 743398, 2014; in the data active means activation above about 30%, passing the limit was not always enough; inconclusive means no clear call, values can overlap the other calls;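 further: 0% = neutral control wells and 100% = positive control wells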
MITF act: activators of MITF-driven TRPM1 promoter reporter, primary screen, cell-based, SK-MEL-5, luciferase, single point. SK-MEL-5 TRPM1-promoter luciferase, 24 h; % of positive control, neutral wells = 0. AID 588334, 2011. activation, % at 12.5 µM. actives 0.75% (n = 300,000);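 active means mean activation of at least 80% with every replicate also reaching 80%; inconclusive means mean reaches 80% but some replicate falls short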;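 further: 0% = neutral control wells and 100% = parthenolide positive control wells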
esBAF inh: Bmi1 luciferase reporter increase in mESCs, primary screen, esBAF inhibitor project, mouse ES cells, Bmi1 luciferase knock-in, single point | 24 h; 100% = twice the neutral-well signal | reporter increase, % at 12.5 µM | actives 2% (n = 350,000) | AID 602393, 2012; in the data active means activation above about 40%; inconclusive means no clear call, values can overlap the other calls;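 further: 0% = median of the plate's neutral control wells and 100% = double that signal; a rise in the Bmi1 reporter signal indicates esBAF inhibition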
* hit, by the source's call; ? = inconclusive; / = not tested or not shown.

SMILES	A3A deaminase	APOBEC3G inh	PHOSPHO1 inh	Wnt bcat act	MITF act	esBAF inh
COCC1CCN(C(=O)c2cc(COc3ccc4c(c3)CCCC4)on2)C1 (stereo not given)	-6.2	-3.3	31.3	-0.7	0.7	/
COCC(=O)N1C[C@@H](C)[C@@H](OC)CN(C)C(=O)c2ccc(NC(=O)Nc3cccc(F)c3)cc2OC[C@@H]1C	/	/	/	/	/	-0.5
Cc1c(C)n(CCO)c2ncnc(Nc3ccc(F)cc3)c12	-1.6	0.8	28.4	9.7	51.5	?
COc1cccc2cc(C(=O)OCC(=O)NC3CCCC(C)C3C)c(=O)oc12 (stereo not given)	-1.5	-2.1	/	-3.5	55.9	63.5*
COc1ccccc1NC(=O)Nc1ccc2c(c1)CCC2	2.1	7.4	22.6	18.6	111.9*	/
Cc1noc(C)c1NC(=O)N[C@@H]1C=C[C@@H](CC(=O)N2CCN(C)CC2)O[C@H]1CO	/	/	/	/	/	-0.6
CC(=O)Nc1cc2c(cc1Cl)-c1ccccc1C2	/	/	/	-0.2	19.3	51.8*
O=C(Nc1ccccc1F)Nc1ccccc1F	-2.7	-4.6	47.1	54.5*	40.5	56.0*
Cc1noc(C)c1S(=O)(=O)N(C)C[C@@H]1Oc2ccc(NC(=O)C3CC3)cc2CC(=O)N([C@@H](C)CO)C[C@H]1C	/	/	/	/	/	-2.9
C[C@H](CO)N1C[C@H](C)[C@H](CN(C)C(=O)Nc2ccc3c(c2)OCO3)Oc2ncc(-c3cccnc3)cc2C1=O	/	/	/	/	/	-3.7
C=CCn1c(C)cc(C(=O)CSc2nc3ccccc3o2)c1C	1.7	0.5	13.2	47.2*	46.4	/
C[C@@H]1CN([C@@H](C)CO)S(=O)(=O)c2ccc(C#CC3CC3)cc2O[C@@H]1CN(C)C(=O)CN(C)C	/	/	/	/	/	6.1
CCCN1[C@H](C(=O)NCC2CC2)[C@@H](CO)[C@@H]2Cn3c(ccc(/C=C/c4ccccc4)c3=O)[C@@H]21	/	/	/	/	/	-0.2
CCOC(=O)c1c(Nc2ccc(OC)cc2)n[nH]c1C	/	/	/	34.3*	/	/
CC1CCCCC1NC(=O)/C=C/c1nc2ccccc2s1 (stereo not given)	1.7	5.5	-22.9	25.3	66.7	/
Cc1c(C(=O)Nc2ccc(Br)cc2)cnn1C	-3.5	-6.7	0.2	40.1*	28.3	/
CCOCC(=O)Nc1nc2ccc(C)cc2s1	0.6	-1.8	3.9	/	74.4	/
CCCc1nc2c3ccccc3ccn2c1Cc1ccccc1	/	/	/	33.5*	/	51.6*
NNc1nc2sc3c(c2c(=O)n1Cc1ccccc1)CCC3	3.1	2.6	-2.2	-1.6	/	4.5
O=c1c2ccccc2nc2c3ccccc3c(NCc3ccccn3)nn12	-0.8	-4.2	37.0	48.9*	16.5	/
CCOc1ccc2oc(C(=O)Nc3ccc(N4CCOCC4)cc3)c(C)c2c1	0.3	-2.1	2.2	-4.5	5.9	14.4
O=C(CC(Nc1ccc(Cl)cc1)C(=O)O)c1ccccc1 (stereo not given)	-2.0	3.7	-35.3	46.8*	73.1	/
Oc1cnc2ccccc2c1CN1CCOCC1	-5.2	-5.0	5.7	/	-7.4	-8.2
O=C(c1ccncc1)N1C[C@H]2[C@@H](c3ccccc31)[C@H](CO)N2C(=O)CN1CCOCC1	/	/	/	/	/	-6.1
CCOC(=O)c1c(-c2ccc(C)cc2)csc1NC(=O)c1cc2ccccc2oc1=O	-0.7	-4.1	/	12.0	1.9	48.8*
SMILES	A3A deaminase	APOBEC3G inh	PHOSPHO1 inh	Wnt bcat act	MITF act	esBAF inh
Cc1noc(C)c1S(=O)(=O)Nc1ccc2c(c1)C(=O)N([C@@H](C)CO)C[C@H](C)[C@H](CN(C)Cc1ccc(Oc3ccccc3)cc1)O2	/	/	/	/	/	-4.6
Cc1ccccc1NC(=O)CNC(=O)c1ccc(C(F)(F)F)cc1	3.5	-1.8	-29.3	-0.7	4.9	/
O=C(CSc1ncccc1-c1nc2ccccc2[nH]1)N1CCN(c2ccccc2F)CC1	-2.0	-5.2	88.4*	/	-6.3	-18.0
COCCCC1CCN(C(=O)c2cc(COc3cc(C)ccc3C)on2)CC1	-0.7	-3.1	3.8	29.4	?	104.3*
O=C(CNC(=O)c1ccccc1)OCC(=O)N1N=C(c2ccc(Cl)cc2)CC1c1ccco1 (stereo not given)	-2.2	-7.4	37.9	40.8*	4.2	/
Cc1ccc(-c2cc3nc4c(c(=O)n3[nH]2)CCCC4)cc1	-1.7	-3.8	/	29.2	21.1	25.1
COc1ccc(NC(=O)N(C)C[C@@H]2Oc3ncc(C#CCN(C)C)cc3C(=O)N([C@@H](C)CO)C[C@H]2C)cc1	/	/	/	/	/	-1.6
O=C(NCc1ccc(F)cc1)[C@H]1[C@H](CO)[C@H]2Cn3c(cccc3=O)[C@H]2N1C(=O)C1CC1	/	/	/	/	/	0.2
COc1cccc(NC(=S)NNC(=O)Cn2nc(C(F)(F)F)cc2C)c1	2.5	1.7	1.0	/	7.3	-2.2
Cc1ccc(Oc2cc(-n3nc(C)cc3C)ncn2)cc1	-0.8	-3.5	-16.7	/	62.2	47.5*
c1ccc(CN2CCN(c3nc4ccccc4s3)CC2)cc1	-2.8	-6.0	/	40.2*	77.5	?
O=C(Nc1nc2ccc(Cl)cc2s1)C1CCCO1 (stereo not given)	-2.4	-4.2	-2.0	/	60.7	49.4*
O=C(c1cc(COc2ccc3c(c2)CCCC3)on1)N1CCCC1	5.2	-2.6	46.6	1.5	123.9*	67.8*
CC(C)NC(=O)N(C)C[C@@H]1Oc2cc(-c3ccccc3)ccc2S(=O)(=O)N([C@H](C)CO)C[C@@H]1C	/	/	/	/	/	-5.8
O=C(CN1C(=O)NC2(CCCCCC2)C1=O)c1ccc(Cl)cc1	0.2	-1.9	/	14.9	55.5	51.6*
Cc1ccc(OCC(=O)Nc2ccc(Cl)cc2)c([N+](=O)[O-])n1	-2.3	-12.0	/	41.5*	109.7*	62.9*
Cc1ccc(-c2csc(NC(=O)c3cccc(C)c3)c2C(=O)O)cc1	-2.1	-4.2	/	40.2*	/	/
C[C@@H]1CN([C@@H](C)CO)C(=O)c2cccc(NC(=O)CCCCCC(=O)Nc3ccccc3N)c2O[C@@H]1CN(C)Cc1ccc(C(F)(F)F)cc1	/	/	/	/	/	-4.7
O=C(Nc1ccccc1)c1cc2ccccc2o1	3.8	2.2	18.2	34.6*	-8.0	-8.2
Cc1cc(C(=O)CN2C(=O)NC3(CCCCCC3)C2=O)c(C)n1C	-5.3	-11.8	/	29.0	24.6	44.0*
CC(=O)Nc1cccc(NC(=O)c2ccc(Br)cc2)c1	-1.4	-6.3	36.5	3.1	20.1	42.3*
Cc1ccc(OCCCC(=O)N(C)CC(=O)Nc2ccccc2Br)cc1	6.9	-3.6	/	1.0	6.4	/
